An excerpt weighted towards active compounds, which were near 8.7% of everything screened.
AMA1 RON2 block: inhibitors of Plasmodium falciparum AMA1-RON2 interaction | AlphaScreen AMA1-biotinylated RON2 peptide binding | actives 0.2% (n = 360,000) | Potency, µM (titrated, usually from 58.2 µM), inactives show at the top dose activity change, negative = inhibition, usual class: inhibitors;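 further: 0% = vehicle wells and -100% = peptide control; nearly all actives have a fitted effect of over 45% in size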
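AMA1 (3D7) with his tag at 25 nM final met compounds first, then biotinylated RON2 peptide at 25 nM; detection used donor plus acceptor beads, 10 µg/mL apiece, read by AlphaScreen after 30 min at room temperature.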
Pf growth 48h: P. falciparum growth inhibition at 48 hours (one generation). P. falciparum luciferase growth in erythrocytes, 48 h. Potency, µM (top dose mostly 28.7 µM), without a hit: at the top dose activity change, negative = inhibition, usual class: inhibitors. actives 5.9% (n = 310,000). AID 504832
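Luciferase-expressing parasites in RBCs, 2% Hct / 0.1% parasitemia final; RPMI 1640 + 0.5% Albumax; 37 C, 5% CO2, one generation; luminescence read-out, lower signal = inhibition.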
Pf growth 96h: P. falciparum growth inhibition at 96 hour, primary screen for plastid delayed-death inhibitors. P. falciparum luciferase reporter growth, 96 h. Potency, µM (series often up to 28.7 µM), for inactives: at the highest dose activity change, negative = inhibition, usual class: inhibitors. actives 6.9% (n = 320,000). AID 504834
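P. falciparum expressing integrated firefly luciferase grown in erythrocytes (2% hematocrit, 0.05% parasitemia final) with compounds for 96 hours at 37 C, 5% CO2. Growth inhibition read as loss of luminescence after adding luciferase detection reagent.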
VACV mCherry inh: vaccinia inhibition (mCherry reporter); actives 0.63% (n = 310,000); Potency, µM (highest dose often 36.5 µM), inactives show top-dose activity change, negative = inhibition, usual class: inhibitors; Vaccinia virus mCherry reporter infection, fluorescence; calls by dose curve; tested in A549 cells; further: nearly all actives have a fitted effect of over 35% in size
Vaccinia Venus: vaccinia inhibition (Venus reporter); Vaccinia virus Venus reporter expression, fluorescence; Potency, µM (series often up to 36.5 µM), without a hit: top-dose activity change, negative = inhibition, hits mostly inhibitors; actives 0.46% (n = 330,000); calls by dose curve; tested in A549 cells; further: nearly all actives have a fitted effect of over 30% in size
Active calls of the source: *; i = inactive; ? = inconclusive; . = no result shown. Unless noted, the call rests on the fitted dose curve; in most records, active means well fitted curve in the direction sought with a large enough effect; inconclusive means small, poorly fitted or top-dose-only effect, or another doubt; inactive means no such curve, though single readings can be large; an effect the other way counts as inactive or inconclusive. Unless noted, on the % scale 0 is the no-effect control and ±100 the full control effect; potency means the concentration at half of the fitted maximal effect.

SMILES	AMA1 RON2 block	Pf growth 48h	Pf growth 96h	VACV mCherry inh	Vaccinia Venus
COCCCn1c(=O)/c(=C\c2ccccc2OC(C)C)s/c1=C(/C#N)C(=O)Nc1ccc(C(=O)O)cc1	-13%	1.9µM*	1.5µM*	-5%	-6%
Cc1cc(C(=O)CN2C(=O)NC3(CCCCC3)C2=O)c(C)n1-c1ccc2c(c1)OCO2	-26%	?	13µM*	-27%	-19%
Cc1scc(C(=O)N/N=C/c2ccco2)c1C	43%	147%	85%	.	.
CCc1cc(=O)oc2cc(C)c(CN3CCCC(C)C3)c(O)c12 (configuration not stated)	19µM*	2.1µM*	?	.	.
COc1ccc(C)cc1-n1c(SCC(=O)NCc2ccco2)nc2c([nH]c3ccccc32)c1=O	.	.	.	-10%	-18%
O=S(=O)(NN1CCOCC1)c1cc(Cl)cc(Cl)c1O	2%	-19%	1.7µM*	-10%	-5%
CC1CCc2nn(CC(=O)Nc3ccc(F)cc3F)cc2C1 (configuration not stated)	14%	12%	2.9µM*	-4%	-6%
COc1ccc(OC)c(CCNc2nc3cc(OC)c(OC)cc3c3nc(-c4cccnc4)nn23)c1	.	.	.	i	-12%
CC1CCN(S(=O)(=O)c2ccc3nc(N4CCN(c5ccccc5)CC4)ccc3c2)CC1	6%	-3%	10µM*	-18%	-16%
CC(C)(C)C(=O)Nc1ccccc1C(=O)Nc1cc(Cl)ccc1Cl	23%	12µM*	4.1µM*	.	.
Cc1cc(C(F)(F)F)nn1CC(=O)NCc1ccco1	-5%	17%	1.5µM*	.	.
COc1ccccc1OCC(=O)N(Cc1ccc(N(C)C)cc1)CC1CCCO1 (configuration not stated)	.	.	.	-10%	-4%
COCC(C)n1c(SCC(=O)NC(=O)Nc2ccc3c(c2)OCCO3)nc2ccccc2c1=O (configuration not stated)	-17%	12µM*	?	i	-10%
O=C(CN(Cc1ccc(F)cc1)C(=O)CNS(=O)(=O)c1ccccc1)NCc1ccco1	0%	2%	-3%	-20%	-14%
Cc1noc(C)c1-c1ccc2ncnc(NCC3CCCCN3C)c2c1 (configuration not stated)	.	4.1µM*	2.3µM*	.	.
Cc1ccc(C(=O)COC(=O)c2cc(-c3ccc(Cl)cc3)nc3ccccc23)cc1	.	.	.	-6%	8%
CCc1ccc(NC(=O)N2c3ccccc3Sc3ccccc32)cc1	.	.	.	-11%	-9%
COC(=O)C1=C(C#N)NC(C)=C(C(=O)OC(C)C)C1c1cccc([N+](=O)[O-])c1 (configuration not stated)	.	7.6µM*	1.2µM*	.	.
O=C(NCc1ccc(Cl)cc1)c1ccncc1	-1%	3%	?	.	.
CCCCOc1ccc(C(=O)NNC(=S)NC(=O)CC)cc1	30%	6.6µM*	?	-10%	-27%
O=C(CSc1ccncc1)NCC1Cc2cccc(-c3cncnc3)c2O1 (configuration not stated)	.	.	.	i	-9%
CCOc1cc(N2CCOCC2)c(OCC)cc1NC(=O)CN1CCN(Cc2ccc3c(c2)OCO3)CC1	5%	?	?	i	-1%
CCn1cc(C(=O)N2CCN(c3ccc(F)cc3)CC2)c(=O)c2cc(S(=O)(=O)N3CCOCC3)ccc21	.	.	.	-10%	-7%
CCc1ccc(N=C2NC(=O)/C(=C/c3cc(OC)c(OC)c(OC)c3)S2)cc1	68%	-3%	?	-28%	?
COCCn1c(SCC(=O)Nc2ccc(Br)cc2)nc2c([nH]c3ccccc32)c1=O	.	.	.	-5%	-1%
SMILES	AMA1 RON2 block	Pf growth 48h	Pf growth 96h	VACV mCherry inh	Vaccinia Venus
CCc1ccccc1NC(=O)Nc1nnc(N(CC)c2ccccc2)s1	.	.	.	-21%	-23%
COc1ccc2c(c1)c(=O)c(S(=O)(=O)c1ccc(C)c(C)c1)cn2CC(=O)Nc1ccccc1	.	.	.	-15%	-13%
C=C1c2cc3c(cc2NC(=S)N1Cc1ccccc1)OCO3	42%	12µM*	?	?	-15%
CCC(Cc1ccccc1)NC(=O)c1cc(S(=O)(=O)N2CCCCC2)c[nH]1 (configuration not stated)	10%	-19%	2.9µM*	?	-22%
c1ccc2c(c1)CCc1c-2nc2ccccc2c1N1CCOCC1	15%	15µM*	?	.	.
O=C(Nc1cc(Cl)ccc1N1CCOCC1)c1ccc(Br)o1	4%	184%	-2%	-19%	-18%
CN(Cc1cccc(F)c1)C(=O)Cc1ccc(S(=O)(=O)N2CCOCC2)s1	12%	?	?	i	-4%
C1=Cc2ccccc2/C1=C\c1cccc(/C=C2\C=Cc3ccccc32)c1	.	.	.	-3%	-20%
c1coc(-c2ccnc3nc(-n4cccc4)nn23)c1	-13%	10µM*	?	4%	1%
CCCCNS(=O)(=O)c1ccc2nc(-c3cccnc3)cc(C(=O)NCCCN(CC)CC)c2c1	.	12µM*	?	.	.
